Compound activity: PubChem, National Center for Advancing Translational Sciences (NCATS)
Glioma ERSR ind: ER stress response induction in glioma; U87-MG GRP78 promoter luciferase reporter, 16 h; 0.02% of 420,000 active; AID 602332; Potency, µM, inactives show at the highest dose activation, hits mostly activators; also: series mostly up to about 76 µM; % of control where 0% means no effect; nearly all actives have a fitted effect of over 35% in size
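Stably transfected U87-MG human glioma cells carrying a GRP78-based luminescent sensor were seeded at 1000 cells/well, pin-dosed with compounds and incubated 16 h. Luciferase reagent was then added, and end-point luminescence was read after 10 min at room temperature.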
VDR inhibitor: inhibitors of human vitamin D receptor | P11473 | VDR-SRC2-3 peptide fluorescence polarization, 2 h | Potency, µM, without a hit: max response, negative = inhibition, hits mostly inhibitors | 0.93% of 400,000 active | AID 504847; also: % is scaled to controls: 0 for no effect and ±100 for the full control effect
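Two reagent solutions held at 4 deg C in the dark were dispensed, compounds pinned at 23 nl, and the mixture incubated 2 h at room temperature. Read-out: fluorescence polarization of VDR–SRC2-3 peptide binding.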
G9a inh: G9a (human) methyltransferase inhibition; Q96KQ7; G9a H3K9 monomethylation, AlphaScreen, 2 h; Potency, µM (highest dose often 102 µM), without a hit: top-dose activity, negative = inhibition, most hits filed as inhibitors; 8.8% of 350,000 active; also: % is scaled to controls: 0 for no effect and ±100 for the full control effect; nearly all actives have a fitted effect of over 75% in size
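Step 1: enzyme (final 20 nM) with compound, 15 min RT. Step 2: substrate peptide 500 nM and SAM 20 uM, 2 h RT. Step 3: anti-H3K9me1 antibody and AlphaScreen beads, 10 min, then plate read.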
ALOX12 inh: blocks human arachidonate 12S-lipoxygenase | P18054 | purified 12hLO, xylenol orange hydroperoxide absorbance | Potency, µM (doses to about 108 µM), for inactives: top-dose activity change, negative = inhibition, usual class: inhibitors | 1.1% of 580,000 active | AID 1671190; also: % is scaled to controls: 0 for no effect and ±100 for the full control effect
Target sequence (P18054 whole entry, looked up): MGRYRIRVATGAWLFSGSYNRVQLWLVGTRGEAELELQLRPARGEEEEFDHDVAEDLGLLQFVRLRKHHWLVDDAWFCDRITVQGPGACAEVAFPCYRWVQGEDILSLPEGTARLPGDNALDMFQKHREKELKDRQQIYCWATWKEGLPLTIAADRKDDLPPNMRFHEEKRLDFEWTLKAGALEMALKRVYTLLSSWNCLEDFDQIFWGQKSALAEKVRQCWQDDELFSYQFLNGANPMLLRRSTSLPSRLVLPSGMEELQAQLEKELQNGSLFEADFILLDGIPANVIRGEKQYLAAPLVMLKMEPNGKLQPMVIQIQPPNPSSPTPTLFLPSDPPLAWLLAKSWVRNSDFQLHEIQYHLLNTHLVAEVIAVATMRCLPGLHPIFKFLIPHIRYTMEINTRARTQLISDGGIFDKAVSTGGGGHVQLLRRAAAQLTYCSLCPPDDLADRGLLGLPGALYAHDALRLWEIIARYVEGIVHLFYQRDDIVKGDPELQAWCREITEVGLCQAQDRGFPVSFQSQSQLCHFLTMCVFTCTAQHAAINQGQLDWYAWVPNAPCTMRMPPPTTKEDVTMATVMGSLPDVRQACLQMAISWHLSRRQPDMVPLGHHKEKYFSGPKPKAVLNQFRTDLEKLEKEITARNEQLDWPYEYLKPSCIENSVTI
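Purified human 12hLO (150 nM final) in 25 mM Hepes, 0.01% Triton X-100, pH 7.0 was preincubated 15 min at room temperature with compound. Then 40 uM arachidonic acid was added, 30 min. Hydroperoxide was read by Fe-XO absorbance ratio 573/405 nm.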
Sfp inh: Sfp phosphopantetheinyl transferase inhibition. Q9F4F7. Biochemical Sfp PPTase activity, qHTS. Potency, µM, without a hit: largest response in the series, negative = inhibition, actives largely listed as inhibitors. 3.5% of 310,000 active;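 also: the enzyme is Sfp with the accession as filed and its product quenches rhodamine fluorescence; 0% = enzyme reaction without inhibitor and -100% = no enzyme wells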
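Fluorescence-quenching assay: 15 nM Sfp-PPTase preincubated 15 min at room temperature with compound, then 5 uM rhodamine-CoA and 12.5 uM BHQ-2-labelled YbbR peptide added. Fluorescence (ex 525/em 598 nm) read at start and after 30 min; difference gives rate.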
* hit, by the source's call; u = inconclusive; x = no result given; ! = not confirmed by another sample; [ ] = remark or other dose. This excerpt belongs to a sample that is enriched for hits. Calls follow the shape of the dose curve; as a rule, active = well fitted curve in the direction sought with a large enough effect; inconclusive = small, poorly fitted or top-dose-only effect, or another doubt; inactive = no such curve, though single readings can be large; an effect the other way counts as inactive or inconclusive. Potency is read from the fitted curve at half-maximal effect.

SMILES	Glioma ERSR ind	VDR inhibitor	G9a inh	ALOX12 inh	Sfp inh
FC(F)(F)c1ccc2c(c1)nc1n2[C@@H](CNC2CCC2)COC1	x	x	x	22%[176 µM]	x
CN1C2C=C3C(C#N)=C(N)C(C#N)(C#N)[C@@H](c4cccc(F)c4)[C@@H]3C1CC2 (some centres not stated)	0%	-26%	x	0%	-7%
CS(=O)(=O)Nc1cccc(-c2nc(Nc3ccccc3)c3ccccc3n2)c1	-5%	-2%	x	-30%	-8%
COc1cc(/C=C/C(=O)OCC(=O)Nc2ccc(S(=O)(=O)N3CCCC3)cc2)ccc1O	-3%	1%	5%[59 µM]	-17%	-8%
Cc1ccc2nc(C)c(C(=O)/C=C/c3ccccc3)c(-c3ccccc3)c2c1	x	x	x	-2%	x
O=C(O)c1ccc(N2C(=O)c3cccc4c(C(=O)O)ccc(c34)C2=O)cc1	-3%	29%	13µM*	-29%	-8%
CCOC(=O)c1c(NC(=O)CSc2nc(-c3ccc(OC)cc3)cc(C(F)(F)F)n2)sc(C)c1C	-1%	79µM*	4.5µM*	-13%	x
Cc1ccc(-c2cc(C(=O)OCC(=O)N(C)C3CCS(=O)(=O)C3)c3ccccc3n2)o1 (configuration not stated)	-3%	-20%	4µM*	u	20µM*
COc1cccc(Nc2sc(C(=O)c3ccc(Cl)cc3)c(N)c2C(=O)NCc2ccc(C)cc2)c1	-4%	0%	10µM*	5%	x
Nc1ccc(O)c(-c2nc3ccccc3s2)c1	-6%	-19%	14µM*	56%	-6%
O=C(Nc1ccccc1)N1CCc2ccccc2C1	-2%	5%	-3%[59 µM]	0%[57.4 µM]	2%
CC(C)c1ccccc1OCCCN1CCCC1	-2%	-9%	40µM*	u	-3%
CCC(C(=O)NC1CCCCC1)n1c(SCc2cccc(C)c2)nc2ccncc21 (configuration not stated)	4%	12%	50µM*!	-6%	1%
Cc1cc(OC(=O)c2cc(Br)ccc2Cl)c([N+](=O)[O-])c(=O)[nH]1	-6%	0%	u	35µM*	14%
CCN(CC)c1ccc(-n2c(C)c(C(C)=O)c(C(C)=O)c2C)cc1	-7%	-1%	u	2%	-7%
CCSc1ncc(Cl)c(C(=O)Nc2sc3c(c2C(=O)NCCOC)CCCC3)n1	-1%	x	x	x	x
Cc1cc(Cl)ccc1NC(=O)Cn1cnc2c1c(=O)n(C)c(=O)n2C	x	x	x	-26%	x
COc1ccc2nc(C)cc(NCCN3CCOCC3)c2c1	-4%	-7%	45µM*	-5%	10%
COc1cc(OC)cc(C(=O)NC(=S)NNC(=O)Cc2cccs2)c1	-3%	-24%	8.9µM*	u	-15%
Cc1ccc(N2C(=O)[C@@H]3[C@H](C2=O)C2CCCN2[C@@H]3C(=O)c2ccccc2)cc1 (some centres not stated)	-11%	u	-2%[2.33 µM]	45µM*	56µM*
O=C(C=Cc1ccc(Cl)s1)c1ccc(Cl)s1	3%	u	x	u	x
Cc1cccc(C)c1OCC(=O)N/N=C/C=C/c1ccco1	8%	-19%	32µM*	u	-21%
O=C(c1c[nH]c2ccccc12)N1CCN(Cc2ccccc2)CC1	-4%	-12%	-20%	-11%	21%
O=C(Nc1ccccc1)c1cccc(C(=O)Nc2ccccc2)n1	-3%	12%	-12%[12.7 µM]	426%	17%
Cn1nc(C2CCCN(C(=O)Nc3ccc4c(c3)OCCO4)C2)n(C2CCCC2)c1=O (configuration not stated)	x	x	x	4%	x
SMILES	Glioma ERSR ind	VDR inhibitor	G9a inh	ALOX12 inh	Sfp inh
COc1ccc2c(c1)C(c1cccs1)=NNC(c1ccncc1)=N2	-5%	-14%	x	14%	-5%
Cc1c(-c2ccccc2)n[nH]c1C(=O)NN	4%	-9%	40µM*	1%	12%
CCN(CC)CCN(Cc1cc2cc(C)cc(C)c2[nH]c1=O)C(=S)NCc1ccco1	-3%	1%	u	25%	10%
CCN(CC)c1cc(C)c2ccccc2n1	-2%	11%	1.1µM*	u	0%
Cc1cccc(-n2c(Cc3ccccc3)n[nH]c2=S)c1	-1%	17%	22µM*	u	7%
COc1ccccc1-c1coc2cc(OC(=O)c3ccc(C)cc3)ccc2c1=O	x	x	x	23%	x
C=C(C)CC1NC2CC(C)(C)C1c1c(Br)ccc(Br)c12 (configuration not stated)	x	x	x	-12%	x
CCOc1ccc(-c2[nH]ncc2-c2ccc(Cl)cc2)c(O)c1	-10%	10%	-4%	u	19%
O=C(/C=C/c1cccs1)NC1CCS(=O)(=O)C1 (configuration not stated)	-2%	89µM*	-5%	-3%	-3%
Cc1ccc(/C=C2\Cc3ccccc3C2=O)cc1	x	x	x	-11%	x
CC(=O)NCCNc1ncnc2ccc(-c3ccoc3)cc12	0%	40µM*	8%[0.501 µM]	u	-10%
CSC1=C(C#N)C(c2ccccc2Cl)C(C(=O)c2cccs2)C(O)(C(F)(F)F)N1 (configuration not stated)	-3%	-1%	u	-20%	23%
COCCNCCOc1ccc(C)cc1[N+](=O)[O-]	-4%	-19%	-41%	u	-4%
COc1ccc2c(c1)C1=NN(/C(C)=C\C(C)=O)C(c3ccccc3)C1CC2 (configuration not stated)	10%	27%	u	u	-22%
Cc1ccc(C(=O)NNCC(=O)Nc2ccc(Cl)cc2F)cc1	-2%	-21%	x	16µM*	x
CCC/C(=C1/C(=O)CC(C)(C)C(C(=O)OC)C1=O)N1CCCC1 (configuration not stated)	6%	14%	71µM*	u	-5%
COCCN1CN(S(=O)(=O)c2cccc(Cl)c2)c2nc3ccccc3nc21	-1%	0%	45µM*	-24%	2%
Cc1cccc(OCCn2c(C)nc3cc(C)c(C)cc32)c1	x	x	x	49%	x
O=C1CCC2(C(=O)NCc3ccccc3)SCCN12 (configuration not stated)	x	x	x	22%	x
Cc1ccc2nc(N3C(=O)C(O)=C(C(=O)c4ccco4)C3c3ccc(O)cc3)sc2c1 (configuration not stated)	x	x	22µM*	22µM*!	-8%
N#Cc1c(-c2ccccc2)nc(SCc2cccc(Cl)c2)[nH]c1=O	-2%	-9%	2%	40µM*	1%
COc1ccccc1N1C(=O)CC(Nc2ccc(N3CCOCC3)cc2)C1=O (configuration not stated)	2%	-5%	u	-9%	79µM*
CC(C(=O)NC1CCCC1)N(C)Cc1ccc(C(F)(F)F)cc1 (configuration not stated)	x	x	x	14%	x
C=CCNC(=O)N[C@H]1CCN(C(=O)CSC)[C@@H]1C(=O)N[C@@H](Cc1cccs1)C(N)=O	x	x	x	-1%	x
CCN(C(=O)COC(=O)c1ccc(Cl)c(N)c1)C1CCS(=O)(=O)C1 (configuration not stated)	0%	-9%	114%[59 µM]	5%	4%
Cc1[nH]c2ccccc2c1/C=N\NC(=O)CNc1ccc2c(c1)OCO2	-3%	7%	10µM*	-15%	-18%
Fc1ccc(NC(=S)NCc2ccccc2)cc1	-2%	-3%	57%	17%	16%
CC(C)N(Cc1cnn(C)c1)S(=O)(=O)c1ccc(Cl)cc1F	x	x	x	152%	x
Cc1cccc(Nc2nc3ccccc3nc2NS(=O)(=O)c2cccc(Cl)c2)c1	x	x	x	-13%	x
